Results published in PubChem BioAssay AID1159580 (chemical genetic matrix, 2015).
“And” between values parts separate entries of the source, which are not always exact repeats. Equal entries are not always repeated. About 2,000 (36%) of roughly 5,500 compounds were called active. About 18% were inconclusive and are not listed. Cut-off read from the data, not from the text of the source: active = normalized growth mostly below about 0.91 (no sharp cut-off); inconclusive = no clear call, values can overlap the other calls; inactive = mostly above about 0.92. The list shows a part of the results. A structure can be active in one record and inactive in another.

Assay: chemical genetic growth profiling, strain panel (AID 1159580);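 note: tested at 20 µM; growth read once vehicle control cultures reached saturation at 30 °C; 1 = growth at the plate median or of vehicle wells; lower values mean less growth of the strain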
Settings: S. cerevisiae deletion strains, growth OD

Measured: normalized growth

Clc1ccccc1C(c1ccccc1)(c1ccccc1)n1ccnc1
0.0559 (active) and 0.976 (inactive): locus YMR263W, strain SAP30, stronger effect = lower value
active: locus YJR066W, strain TOR1, stronger effect = lower value 0.016 | locus YKL009W, strain mrt4, stronger effect = lower value 0.0996 | locus YKL068W, stronger effect = lower value 0.0901 | locus YKL085W, strain MDH1 (second series), stronger effect = lower value 0.0744 | locus YKL085W, strain MDH1, stronger effect = lower value 0.0744 | locus YKL160W, strain elf1, stronger effect = lower value 0.0633 | locus YKR001C, strain vps1, stronger effect = lower value 0.0631 | locus YKR026C, strain gcn3, stronger effect = lower value 0.0593 | locus YKR091W, strain srl3, stronger effect = lower value 0.0594 | locus YLL001W, strain dnm1, stronger effect = lower value 0.0628 | locus YLL026W, stronger effect = lower value 0.0716 | locus YLL041C, strain sdh2, stronger effect = lower value 0.0574 | locus YLR027C, strain aat2, stronger effect = lower value 0.0566 | locus YLR039C, strain RIC1, stronger effect = lower value 0.0954 | locus YLR058C, strain SHM2, stronger effect = lower value 0.048 | locus YLR102C, strain apc9, stronger effect = lower value 0.0623 | locus YLR113W, strain HOG1, stronger effect = lower value 0.156 | locus YLR221C, strain rsa3, stronger effect = lower value 0.0591 | locus YLR258W, strain gsy2, stronger effect = lower value 0.0599 | locus YLR262C, strain YPT6 (second series), stronger effect = lower value 0.0778 | locus YLR262C, strain YPT6, stronger effect = lower value 0.109 | locus YLR268W, strain sec22, stronger effect = lower value 0.0686 | locus YLR320W, strain mms22, stronger effect = lower value 0.0761 | locus YLR330W, strain CHS5, stronger effect = lower value 0.0528 | locus YLR342W, strain FKS1 (second series), stronger effect = lower value 0.0674 | locus YLR342W, strain FKS1, stronger effect = lower value 0.0672 | locus YLR357W, strain rsc2, stronger effect = lower value 0.126 | locus YLR370C, strain arc18, stronger effect = lower value 0.0649 | locus YLR371W, strain rom2, stronger effect = lower value 0.0633 | locus YLR384C, strain iki3, stronger effect = lower value 0.0655 | locus YLR418C, strain cdc73, stronger effect = lower value 0.0956 | locus YML016C, strain PPZ1, stronger effect = lower value 0.0479 | locus YML032C, strain rad52, stronger effect = lower value 0.0691 | locus YML120C, strain ndi1, stronger effect = lower value 0.058 | locus YML124C, strain tub3, stronger effect = lower value 0.0616 | locus YMR058W, strain fet3, stronger effect = lower value 0.0615 | locus YMR078C, strain ctf18, stronger effect = lower value 0.0734 | locus YMR125W, strain sto1, stronger effect = lower value 0.0678 | locus YMR129W, stronger effect = lower value 0.0585 | locus YMR205C, strain PFK2, stronger effect = lower value 0.0848 | locus YMR223W, strain ubp8, stronger effect = lower value 0.0652 | locus YMR231W, strain pep5, stronger effect = lower value 0.0713 | locus YMR307W, strain GAS1, stronger effect = lower value 0.125 | locus YNL067W, strain RPL9B, stronger effect = lower value 0.0471 | locus YNL071W, strain lat1, stronger effect = lower value 0.0635 | locus YNL153C, strain GIM3, stronger effect = lower value 0.695 | locus YNL175C, strain NOP13, stronger effect = lower value 0.0913 | locus YNL183C, strain NPR1, stronger effect = lower value -0.00509 | locus YNL197C, strain WHI3, stronger effect = lower value 0.0874 | locus YNL209W, strain ssb2, stronger effect = lower value 0.0647 | locus YNL224C, strain SQS1, stronger effect = lower value 0.109 | locus YNL233W, strain BNI4, stronger effect = lower value 0.0563 | locus YNL248C, strain rpa49, stronger effect = lower value 0.0733 | locus YNL250W, strain rad50, stronger effect = lower value 0.0869 | locus YNL271C, strain bni1, stronger effect = lower value 0.0905 | locus YNL298W, strain CLA4, stronger effect = lower value 0.0742 | locus YNL307C, strain MCK1, stronger effect = lower value 0.0679 | locus YNL322C, strain KRE1 (second series), stronger effect = lower value 0.0616 | locus YNR049C, strain mso1, stronger effect = lower value 0.0594 | locus YNR052C, strain pop2, stronger effect = lower value 0.0613 | locus YOL006C, strain TOP1, stronger effect = lower value 0.115 | locus YOL147C, strain pex11, stronger effect = lower value 0.0589 | locus YOR001W, strain rrp6, stronger effect = lower value 0.075 | locus YOR061W, strain CKA2, stronger effect = lower value 0.0463 | locus YOR069W, strain VPS5, stronger effect = lower value 0.0473 | locus YOR070C, strain gyp1, stronger effect = lower value 0.0595 | locus YOR080W, strain dia2, stronger effect = lower value 0.0658 | locus YOR083W, strain WHI5 (second series), stronger effect = lower value 0.0984 | locus YOR083W, strain WHI5, stronger effect = lower value 0.0702 | locus YOR106W, strain vam3, stronger effect = lower value 0.0682 | locus YOR136W, strain idh2, stronger effect = lower value 0.0727 | locus YOR144C, strain elg1, stronger effect = lower value 0.0577 | locus YOR184W, strain ser1, stronger effect = lower value 0.0702 | locus YOR231W, strain MKK1, stronger effect = lower value 0.117 | locus YOR265W, strain rbl2, stronger effect = lower value 0.0588 | locus YOR270C, strain vph1, stronger effect = lower value 0.092 | locus YOR290C, strain snf2, stronger effect = lower value 0.0637 | locus YOR316C, strain cot1, stronger effect = lower value 0.0603 | locus YPL051W, strain arl3, stronger effect = lower value 0.0647 | locus YPL055C, strain LGE1, stronger effect = lower value 0.0751 | locus YPL078C, strain atp4, stronger effect = lower value 0.0637 | locus YPL106C, strain sse1, stronger effect = lower value 0.0995 | locus YPL240C, strain hsp82, stronger effect = lower value 0.0582 | locus YPL256C, strain CLN2, stronger effect = lower value 0.127 | locus YPR119W, strain clb2, stronger effect = lower value 0.0642 | locus YPR141C, strain kar3, stronger effect = lower value 0.096 | locus YPR163C, strain tif3, stronger effect = lower value 0.0728 | locus YPR167C, strain met16, stronger effect = lower value 0.0634 | strain wtn01, stronger effect = lower value 0.0677
inactive: locus YOL012C, strain htz1 0.23
